Measured values reported in PubChem BioAssay AID651820 (National Center for Advancing Translational Sciences (NCATS), 2012).
Screen size: about 340,000 compounds; about 12,000 (3.5%) were called active. Inconclusive results (about 18%) are left out. The entries come from a sample that favours actives as a whole. Entries that show only a call come without a potency. A number with no mark means an inactive call. Calls follow the shape of the dose curve; as a rule, active = well fitted inhibition curve with a large enough effect; inconclusive = small, poorly fitted or top-dose-only effect, or another doubt; inactive = no such curve, though single readings can be large or run the other way.

Experiment: qHTS Assay for Inhibitors of Hepatitis C Virus (HCV)
Conditions: Huh7.5.1 HCVcc-Cre infection, luciferase reporter, 44 h; series mostly up to 41.8 µM
Method in brief: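 Antiviral activity was scored by luciferase reporter output from cells infected with HCVcc-Cre (~0.5 moi) in presence of compound, 44 h infection period, cells seeded 1,000/well 4 h prior.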
Potency is read from the fitted curve at half-maximal effect.

| SMILES | Potency | activity change, negative = inhibition |
| --- | --- | --- |
| Cc1ccc(Oc2cnn(-c3ccccc3)c(=O)c2Br)cc1 | inactive | – |
| Cc1ccccc1-c1cc(C(=O)NCc2cccs2)n(CC2CC(c3cccnc3)=NO2)n1 (centres undefined) | inactive | – |
| O=C(O)c1ccc(S(=O)(=O)c2ccccc2)s1 | inactive | – |
| Cc1cc(NC(=O)c2cc3ccccc3o2)no1 | inactive | – |
| Cc1ccc2nc(/C(C#N)=C\c3ccc(OC(=O)c4cccs4)cc3)[nH]c2c1 | 1.78 µM (active) | – |
| COc1cccc(NC(=O)C(=O)c2cn(CC(=O)N3CCOCC3)c3ccccc23)c1 | 11.2 µM (active) | – |
| CC(C)CC[n+]1ccn(C2=C([O-])c3ccccc3C(=O)/C2=N\S(=O)(=O)c2ccccc2)c1 | 10 µM (active) | – |
| CCN(CC)CCNc1nc(-c2ccc(OC(F)F)cc2)c(C)s1 | 17.8 µM (active) | – |
| O=C(NNc1c2ccccc2nc2ccccc12)c1cc2ccccc2cc1O | 2.82 µM (active) | – |
| CC(C)CCNc1nc(N2CCCC2)c2c(c1C#N)CCN(C)C2 | 12.6 µM (active) | – |
| O=C(Nc1ccn(CCCNCc2ccc3[nH]ccc3c2)c(=O)n1)OCc1ccccc1 | inactive | – |
| O=C(/C=C/c1ccccc1)c1ccoc1 | inactive | – |
| CCN1CCc2c(C#N)c(NCc3ccccc3)nc(NCCO)c2C1 | inactive | – |
| O=C(COC(=O)c1cccc(Cl)c1)NC1CCCCCCC1 | inactive | – |
| CCCN(CC(=O)Nc1ccccc1OC)C(=O)CCC(=O)c1ccc(F)cc1 | inactive | – |
| O=C(COC(=O)c1ccc(O)cc1O)NC(=O)c1ccccc1 | inactive | – |
| O=C(CC1SC(N2CCOCC2)=NC1=O)Nc1ccccc1F (centres undefined) | inactive | – |
| Cc1ccc(C(=O)Nc2ncccc2C)cc1S(=O)(=O)N1CCOCC1 | inactive | – |
| Cc1ccccc1N1CCN(C(=O)c2cccnc2)CC1 | inactive | – |
| CCCCn1c(N)c(N(CC)C(=O)c2ccc(N(C)S(=O)(=O)c3ccc(C)cc3)cc2)c(=O)[nH]c1=O | inactive | – |
| Nc1ccn(CC(=O)N2CCN(c3ccccn3)CC2)c(=O)n1 | inactive | – |
| N=C1C(c2nc3ccccc3s2)=C(O)CN1NC(=O)c1ccc([N+](=O)[O-])cc1 | 11.2 µM (active) | – |
| Cc1ccsc1C(=O)OCC(=O)NCCc1ccccc1 | inactive | – |
| COc1cc(C(=O)Nn2c(CC(C)C)nc3ccccc3c2=O)cc(OC)c1OC | inactive | – |
| O=C(Nc1ccon1)c1cccc(Cl)c1 | inactive | – |

| SMILES | Potency | activity change, negative = inhibition |
| --- | --- | --- |
| CCN(CC)S(=O)(=O)c1ccc(N(C)Cc2ccc(C(F)(F)F)cc2)nc1 | 14.1 µM (active) | – |
| COc1cccc(N2CC(NC(=O)c3ccc4ccccc4c3)CC2=O)c1 (centres undefined) | inactive | – |
| Cc1ccc(SCC(=O)Nc2ccc3c(c2)OCCO3)cc1 | inactive | – |
| COc1ccccc1C(=O)NCC(=O)OCC(=O)Nc1nnc(-c2ccccc2)o1 | inactive | – |
| O=C1c2ccccc2C(=O)c2c1cccc2N1CCN(C/C=C/c2ccccc2)CC1 | 11.2 µM (active) | – |
| COc1cccc(CNS(=O)(=O)c2ccc3c(c2)CC(C)N3C(C)=O)c1 (centres undefined) | inactive | – |
| Cc1ccc(C(c2nnnn2C(C)(C)C)N2CCc3ccccc3C2)cc1 (centres undefined) | inactive | – |
| O=C(Nc1nc2ccc([N+](=O)[O-])cc2s1)c1ccncc1 | inactive | – |
| CCOc1ccc(S(=O)(=O)NCCC(=O)NCC2CCCO2)cc1 (centres undefined) | inactive | – |
| COc1ccccc1C(c1nnnn1C(C)(C)C)N1CCN(Cc2ccccc2)CC1 (centres undefined) | inactive | – |
| O=C1c2ccccc2S(=O)(=O)N1CC(O)Cn1c2ccccc2c2ccccc21 (centres undefined) | inactive | – |
| CSc1ccccc1NC(=O)COC(=O)CCCOc1ccc(C)cc1 | inactive | – |
| CS(=O)(=O)N(CC(=O)N1CCc2ccccc2C1)c1ccc(Br)cc1 | inactive | – |
| O=C1C(=O)N(c2ccccc2)C(c2ccccc2)C1c1ccccc1 (centres undefined) | inactive | – |
| COc1ccc([C@@H]2[C@@H]3C(=O)N(C(C)(C)C)C(=O)[C@@H]3[C@]3(Cc4ccccc4)C(=O)N(c4cccc(Br)c4)C(=O)N23)cc1 | inactive | – |
| COc1ccccc1CNC(=O)COC(=O)c1cccs1 | inactive | – |
| COc1ccc(-c2c(C)cc3oc(=O)cc(-c4ccccc4)c3c2C)cc1C=O | inactive | – |
| COC(=O)c1sc2ncccc2c1OCc1ccc(Cl)cc1Cl | inactive | – |
| CN(CC#CCC(c1ccccc1)c1ccccc1)C(C)(C)C | 10 µM (active) | – |
| O=C(NCc1ccc2c(c1)OCO2)c1cc([N+](=O)[O-])ccc1N1CCOCC1 | inactive | – |
| Cc1ccc(CN2CC(C(=O)N3CCN(S(=O)(=O)c4ccccc4)CC3)CC2=O)cc1 (centres undefined) | inactive | – |
| C[C@]12CC[C@H](O)CC1=CCC1C2CC[C@@]2(C)C1CC[C@@H]2NC(=O)CCC(=O)O (some centres undefined) | inactive | – |
| COc1cc(C(c2c(NC(=O)c3ccco3)sc(C)c2C)N2CCOCC2)cc(OC)c1OC (centres undefined) | inactive | – |
| CC(=O)Oc1cc2c(C(=O)NCCN3CCOCC3)c(C)oc2c2ccccc12 | 10 µM (active) | – |
| O=C(NNS(=O)(=O)c1c(F)cc(F)c(Cl)c1F)C12CC3CC(CC(C3)C1)C2 | inactive | – |

| SMILES | Potency | activity change, negative = inhibition |
| --- | --- | --- |
| Cc1nc(Nc2ccc3c(c2)OCCO3)c2nnn(Cc3ccccc3Cl)c2n1 | 10 µM (active) | – |
| CCc1nc2ccccc2c(C(=O)NCc2ccc(OC)cc2)c1C | inactive | – |
| CC[C@]12c3[nH]c4ccc(Cl)cc4c3CCN1C(=O)[C@@H](CC(=O)NCCN1CCOCC1)C[C@@H]2C(=O)N1CCN(C(=O)C2CC2)CC1 | inactive | – |
| COc1ccc(CCNC(=O)COC(=O)c2ncc(Cl)c(Cl)c2Cl)cc1OC | inactive | – |
| Clc1ncn(CCOc2ccccc2)c1Cl | inactive | – |
| COc1ccc2oc(C(=O)N(CC(C)C)C3CCS(=O)(=O)C3)c(C)c2c1 (centres undefined) | inactive | – |
| CCc1ccc(C(CNc2nc(C(F)(F)F)nc3ccccc23)N(C)C)cc1 (centres undefined) | inactive | – |
| OCCN1CCN(c2nnc(-c3ccccc3)c3ccccc23)CC1 | inactive | – |
| CC(C)(CNC(=O)Cc1ccc(Cl)cc1Cl)N1CCOCC1 | inactive | – |
| Cc1ccsc1C(=O)NCCc1ccco1 | inactive | – |
| CN(C)S(=O)(=O)c1cccc(NC(=O)COC(=O)/C=C/c2cccs2)c1 | inactive | – |
| COc1ccc(CCNC(=O)CSc2nc3[nH]ncc3c(=O)n2-c2cccc(C(F)(F)F)c2)cc1OC | inactive | – |
| C/C(=N\Nc1ccc(Cl)nn1)c1ccccc1O | 0.501 µM (active) | – |
| O=C(NCc1ccccc1)c1ccc(S(=O)(=O)Nc2cccc(C(F)(F)F)c2)cc1 | inactive | – |
| Cc1cccc(C(=O)NCc2nnc(SC(C)C(=O)Nc3nnc(C)s3)n2C)c1 (centres undefined) | inactive | – |
| COc1c(C)cccc1C(=O)Nc1cc(Cl)ccc1N1CCOCC1 | inactive | – |
| Cc1cccc(NC(=O)Nc2cccc(Oc3c(F)c(F)c(F)c(F)c3F)c2)c1 | 11.2 µM (active) | – |
| COc1ccc(CC(=O)Nc2nc(-c3ccc(F)c(F)c3)cs2)cc1OC | 4.47 µM (active) | – |
| Cc1ccc(S(=O)(=O)N(Cc2cccc([N+](=O)[O-])c2)C(=O)N2CCN(C)CC2)cc1 | inactive | – |
| CC(=O)N1CCCc2cc(S(=O)(=O)CCC(=O)N3CCN(c4ccccc4)CC3)ccc21 | inactive | – |
| COc1ccc(/C=N/Nc2nc3ccccc3o2)cc1OC | inactive | – |
| CN(C)CCCNC(=O)/C=C/c1ccc(OCc2c(F)cccc2Cl)cc1 | 2.82 µM (active) | – |
| COc1ccc(-n2c(C)cc(C(=O)CSc3nnc(-c4cccs4)o3)c2C)cc1 | 11.2 µM (active) | – |
| Cc1cc(N/N=C/c2ccccc2F)c2ccccc2n1 | inactive | – |
| CCCCCCCN=C(C)c1ccccc1O | inactive | – |

| SMILES | Potency | activity change, negative = inhibition |
| --- | --- | --- |
| Cc1ccc(CN2CCC(n3nccc3NC(=O)CCCc3ccccc3)CC2)o1 | inactive | – |
| CCOc1ccc(NC(=O)CSc2nncn2C)cc1 | inactive | – |
| O=C(CSc1nc2[nH]ncc2c(=O)[nH]1)Nc1ccc(F)cc1 | inactive | – |
| NC(=O)C1(Nc2ccccc2Cl)CCCC1 | inactive | – |
| COCC(=O)N1CCc2ccc(NC(=O)c3ccccc3Cl)cc2C1 | inactive | – |
| COc1ccc(CNC(=O)COC(=O)c2sccc2C)cc1OC | inactive | – |
| O=C1COc2ccc(C(=O)COC(=O)c3ccccc3Cl)cc2N1 | inactive | – |
| CCS(=O)(=O)c1cc([N+](=O)[O-])c(Sc2ccccc2N)s1 | 7.08 µM (active) | – |
| CC12CCCCC1=CC(=O)CC2 (centres undefined) | inactive | – |
| CN(C)S(=O)(=O)c1ccc(C(=O)NCC(C)(C)N2CCOCC2)cc1 | inactive | – |
| COc1ccc2c(c1)C(=O)CC(c1ccccc1)O2 (centres undefined) | inactive | – |
| CC(=O)Nc1cccc(-c2cnc3ccccc3n2)c1 | inactive | – |
| CC(C)COc1ccc(C(=O)OCC(=O)NCCC2=CCCCC2)cc1 | inactive | – |
| CN(Cc1cccs1)C(=O)CN1C(=O)c2ccccc2S1(=O)=O | inactive | – |
| CCOC(=O)c1ccc(-n2c(C)nc3c(cnn3-c3ccccc3C)c2=O)cc1 | inactive | – |
| N#Cc1ccc(C2=CC(=O)C[C@H](c3ccc(Cl)cc3)C2)cc1 | inactive | – |
| Cc1cccc2nc(CSc3nc4[nH]ncc4c(=O)n3-c3cccc(Cl)c3)cc(=O)n12 | – | -0.622% [at 0.335 µM] |
| Cc1ccc(C(=O)OCC(=O)N2CCCCCC2)cc1S(=O)(=O)N1CCOCC1 | inactive | – |
| COc1ccc(C(C)(C)C)cc1NC(=O)CCN1C(=O)C2CCCCC2C1=O (centres undefined) | inactive | – |
| COc1ccccc1OCC(O)CN1CCOCC1 (centres undefined) | inactive | – |
| COc1ccc([C@H]2CC(=O)C=C(/C=C/c3ccc(Cl)cc3)C2)cc1 | inactive | – |
| CCCCNC(=O)N(O)C1N(/N=C/c2ccccc2O)C(=S)SC1(C)C (centres undefined) | 7.08 µM (active) | – |
| COc1ccc(Nc2nc(-c3cccnc3)nc3ccccc23)cn1 | 7.94 µM (active) | – |
| CCN(CC)C(=O)CN(c1cccc([N+](=O)[O-])c1)S(=O)(=O)c1ccccc1 | inactive | – |
